Laboratory results: PubChem BioAssay AID1159580 (chemical genetic matrix, 2015)
“And” between values parts separate entries of the source, which are not always exact repeats. Equal entries are not always repeated. Out of some 5,500 compounds screened, about 2,000 (36%) were called active. About 18% were inconclusive and are not listed. Rule as the data show it: active = normalized growth mostly below about 0.91 (no sharp cut-off); inconclusive = no clear call, values can overlap the other calls; inactive = mostly above about 0.92. Some of the results follow.

Assay: chemical genetic growth profiling, strain panel (AID 1159580);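 also: tested at 20 µM; growth read once vehicle control cultures reached saturation at 30 °C; 1 = growth at the plate median or of vehicle wells; lower values mean less growth of the strain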
Details: growth OD

Measured: normalized growth

CN1Cc2c(N)cccc2C(c2ccccc2)C1 (centres undefined)
inactive: S. cerevisiae deletion strains, locus YJR075W, strain HOC1, hits give low values 1.01 and 0.995 | S. cerevisiae deletion strains, locus YKL009W, strain mrt4, hits give low values 1 | S. cerevisiae deletion strains, locus YKL068W, hits give low values 1 | S. cerevisiae deletion strains, locus YKL085W, strain MDH1 (second series), hits give low values 1.01 | S. cerevisiae deletion strains, locus YKL085W, strain MDH1, hits give low values 1.01 | S. cerevisiae deletion strains, locus YKL160W, strain elf1, hits give low values 1.02 | S. cerevisiae deletion strains, locus YKL190W, strain CNB1, hits give low values 1.01 | S. cerevisiae deletion strains, locus YKR001C, strain vps1, hits give low values 1 | S. cerevisiae deletion strains, locus YKR026C, strain gcn3, hits give low values 1.01 | S. cerevisiae deletion strains, locus YKR091W, strain srl3, hits give low values 1 | S. cerevisiae deletion strains, locus YLL001W, strain dnm1, hits give low values 1.01 | S. cerevisiae deletion strains, locus YLL026W, hits give low values 1.01 | S. cerevisiae deletion strains, locus YLL041C, strain sdh2, hits give low values 1.01 | S. cerevisiae deletion strains, locus YLR027C, strain aat2, hits give low values 1.02 | S. cerevisiae deletion strains, locus YLR039C, strain RIC1, hits give low values 1.03 | S. cerevisiae deletion strains, locus YLR058C, strain SHM2, hits give low values 1 | S. cerevisiae deletion strains, locus YLR102C, strain apc9, hits give low values 1.01 | S. cerevisiae deletion strains, locus YLR113W, strain HOG1, hits give low values 0.982 | S. cerevisiae deletion strains, locus YLR221C, strain rsa3, hits give low values 0.994 | S. cerevisiae deletion strains, locus YLR258W, strain gsy2, hits give low values 0.99 | S. cerevisiae deletion strains, locus YLR262C, strain YPT6 (second series), hits give low values 1.03 | S. cerevisiae deletion strains, locus YLR262C, strain YPT6, hits give low values 1.05 | S. cerevisiae deletion strains, locus YLR268W, strain sec22, hits give low values 1.02 | S. cerevisiae deletion strains, locus YLR320W, strain mms22, hits give low values 0.971 | S. cerevisiae deletion strains, locus YLR330W, strain CHS5, hits give low values 1.01 | S. cerevisiae deletion strains, locus YLR342W, strain FKS1 (second series), hits give low values 1.06 | S. cerevisiae deletion strains, locus YLR342W, strain FKS1, hits give low values 1.01 | S. cerevisiae deletion strains, locus YLR357W, strain rsc2, hits give low values 0.982 | S. cerevisiae deletion strains, locus YLR370C, strain arc18, hits give low values 1 | S. cerevisiae deletion strains, locus YLR371W, strain rom2, hits give low values 1.02 | S. cerevisiae deletion strains, locus YLR384C, strain iki3, hits give low values 1.01 | S. cerevisiae deletion strains, locus YLR418C, strain cdc73, hits give low values 1.01 | S. cerevisiae deletion strains, locus YML016C, strain PPZ1, hits give low values 1 | S. cerevisiae deletion strains, locus YML032C, strain rad52, hits give low values 0.994 | S. cerevisiae deletion strains, locus YML120C, strain ndi1, hits give low values 1.02 | S. cerevisiae deletion strains, locus YML124C, strain tub3, hits give low values 1.01 | S. cerevisiae deletion strains, locus YMR058W, strain fet3, hits give low values 1.02 | S. cerevisiae deletion strains, locus YMR078C, strain ctf18, hits give low values 1.02 | S. cerevisiae deletion strains, locus YMR125W, strain sto1, hits give low values 0.995 | S. cerevisiae deletion strains, locus YMR129W, hits give low values 1.01 | S. cerevisiae deletion strains, locus YMR205C, strain PFK2, hits give low values 1.04 | S. cerevisiae deletion strains, locus YMR223W, strain ubp8, hits give low values 1.03 | S. cerevisiae deletion strains, locus YMR231W, strain pep5, hits give low values 1 | S. cerevisiae deletion strains, locus YMR263W, strain SAP30, hits give low values 1 | S. cerevisiae deletion strains, locus YMR307W, strain GAS1, hits give low values 1.02 | S. cerevisiae deletion strains, locus YNL067W, strain RPL9B, hits give low values 0.988 | S. cerevisiae deletion strains, locus YNL071W, strain lat1, hits give low values 1.01 | S. cerevisiae deletion strains, locus YNL153C, strain GIM3, hits give low values 0.969 | S. cerevisiae deletion strains, locus YNL175C, strain NOP13, hits give low values 0.977 | S. cerevisiae deletion strains, locus YNL183C, strain NPR1, hits give low values 0.929 | S. cerevisiae deletion strains, locus YNL197C, strain WHI3, hits give low values 0.984 | S. cerevisiae deletion strains, locus YNL209W, strain ssb2, hits give low values 0.994 | S. cerevisiae deletion strains, locus YNL224C, strain SQS1, hits give low values 0.998 | S. cerevisiae deletion strains, locus YNL233W, strain BNI4, hits give low values 0.981 | S. cerevisiae deletion strains, locus YNL248C, strain rpa49, hits give low values 1.03 | S. cerevisiae deletion strains, locus YNL250W, strain rad50, hits give low values 1.02 | S. cerevisiae deletion strains, locus YNL271C, strain bni1, hits give low values 1.01 | S. cerevisiae deletion strains, locus YNL298W, strain CLA4, hits give low values 1.01 | S. cerevisiae deletion strains, locus YNL307C, strain MCK1, hits give low values 1.02 | S. cerevisiae deletion strains, locus YNL322C, strain KRE1 (second series), hits give low values 1.01 | S. cerevisiae deletion strains, locus YNR049C, strain mso1, hits give low values 1.02 | S. cerevisiae deletion strains, locus YNR052C, strain pop2, hits give low values 1.02 | S. cerevisiae deletion strains, locus YOL006C, strain TOP1, hits give low values 0.997 | S. cerevisiae deletion strains, locus YOL012C, strain htz1 0.779 | S. cerevisiae deletion strains, locus YOL147C, strain pex11, hits give low values 1.01 | S. cerevisiae deletion strains, locus YOR001W, strain rrp6, hits give low values 1.02 | S. cerevisiae deletion strains, locus YOR061W, strain CKA2, hits give low values 1.01 | S. cerevisiae deletion strains, locus YOR069W, strain VPS5, hits give low values 1.01 | S. cerevisiae deletion strains, locus YOR070C, strain gyp1, hits give low values 1 | S. cerevisiae deletion strains, locus YOR080W, strain dia2, hits give low values 1.02 | S. cerevisiae deletion strains, locus YOR083W, strain WHI5 (second series), hits give low values 0.983 | S. cerevisiae deletion strains, locus YOR083W, strain WHI5, hits give low values 0.989 | S. cerevisiae deletion strains, locus YOR106W, strain vam3, hits give low values 1.03 | S. cerevisiae deletion strains, locus YOR136W, strain idh2, hits give low values 1.01 | S. cerevisiae deletion strains, locus YOR144C, strain elg1, hits give low values 1.01 | S. cerevisiae deletion strains, locus YOR184W, strain ser1, hits give low values 1.01 | S. cerevisiae deletion strains, locus YOR231W, strain MKK1, hits give low values 0.986 | S. cerevisiae deletion strains, locus YOR265W, strain rbl2, hits give low values 1.01 | S. cerevisiae deletion strains, locus YOR270C, strain vph1, hits give low values 1.04 | S. cerevisiae deletion strains, locus YOR290C, strain snf2, hits give low values 0.99 | S. cerevisiae deletion strains, locus YOR316C, strain cot1, hits give low values 1.02 | S. cerevisiae deletion strains, locus YPL051W, strain arl3, hits give low values 1.01 | S. cerevisiae deletion strains, locus YPL055C, strain LGE1, hits give low values 0.96 and 0.983 | S. cerevisiae deletion strains, locus YPL078C, strain atp4, hits give low values 1.03 | S. cerevisiae deletion strains, locus YPL106C, strain sse1, hits give low values 0.969 | S. cerevisiae deletion strains, locus YPL240C, strain hsp82, hits give low values 1 | S. cerevisiae deletion strains, locus YPL241C, strain CIN2, hits give low values 1.01 and 0.99 | S. cerevisiae deletion strains, locus YPL256C, strain CLN2, hits give low values 0.974 | S. cerevisiae deletion strains, locus YPR119W, strain clb2, hits give low values 1.01 | S. cerevisiae deletion strains, locus YPR141C, strain kar3, hits give low values 1.02 | S. cerevisiae deletion strains, locus YPR163C, strain tif3, hits give low values 1.01 | S. cerevisiae deletion strains, locus YPR167C, strain met16, hits give low values 1.01 | S. cerevisiae deletion strains, strain wtn01, hits give low values 1.02 | S. cerevisiae strains, strain wild type, hits give low values 1
